A selection: hits, their analogues and other compounds. The true share with any hit is near 5.7%.
DRD3 agonist: qHTS of D3 Dopamine Receptor Agonist: qHTS. hit rate 0.58% among 410,000. D3R DiscoveRx beta-arrestin cells, luminescence, 90 min. max activation, %; in the data active = max activation above about 30%; note: 0% is about no effect
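Cells at 1500/well, incubated overnight, then treated with pinned compounds (dopamine as control) for 90 min at 37 degrees C. DiscoveRx reagent added for 30 - 60 minutes at room temperature; luminescence read.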
HEK293 tox: qHTS of GLP-1 Receptor Inverse Agonists: Cytotox Screen | Potency, µM (series often up to 38.3 µM), for inactives: at the top dose activity change, negative = inhibition, most hits filed as inhibitors | HEK293 cAMP-luciferase reporter cells, luminescence, 24 h | hit rate 0.13% among 410,000;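 note: loss of luciferase light is scored as toxicity; potency is the fitted concentration of half-maximal effect; % is set by controls: 0 for no effect and ±100 for the full control effect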
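Luminescence readout: signal drop marks cytotoxicity. Plated cells grew 12 h at 37 °C, 5% CO2, received 23 nL compound for 24 h, then got luciferase reagent, read after 12 min at RT.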
GLP-1R inv ag: qHTS of GLP-1 Receptor Inverse Agonists (Inhibition Mode); hit rate 1.6% among 410,000; HEK293 GLP-1R CRE-luciferase, luminescence, 24 h; GLP-1R form is constitutively active; Potency, µM (titrated, usually from 38.3 µM), without a hit: at the highest dose activity change, negative = inhibition, most hits filed as inhibitors; Glucagon-like peptide 1 receptor (Homo sapiens), P43220; note: potency is the fitted concentration of half-maximal effect; % is set by controls: 0 for no effect and ±100 for the full control effect; nearly all actives have a fitted effect of over 55% in size
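Constitutively active GLP-1R drives a cAMP-responsive luciferase in stably transfected HEK293 cells; test compounds are added after overnight (12 h) attachment and left 24 hr, and signal loss in luminescence marks inhibition.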
GLP-1R agonist: qHTS of GLP-1 Receptor Agonists. hit rate 0.007% among 380,000. Glucagon-like peptide 1 receptor (Homo sapiens), P43220. AID 624172, 2012. HEK293 GLP-1R CRE-luciferase, luminescence, 4-6 h; cells express a hypersensitive GLP-1R form. Potency, µM (titrated, usually from 45.6 µM), for the others: at the top dose activation, actives largely listed as activators; note: potency is the fitted concentration of half-maximal effect; % of control where 0% means no effect
ClpP mod: qHTS Assay for Activators of ClpP; ATP-dependent Clp protease proteolytic subunit (Bacillus subtilis (strain 168)), P80244; Potency, µM (highest dose often 57.5 µM), for inactives: top-dose activity change, negative = active; purified B. subtilis ClpP, FRET peptide cleavage, 20 min; hit rate 1.9% among 340,000; active = well fitted falling curve with a large enough effect; inconclusive = small, poorly fitted or top-dose-only effect; inactive = no such curve, though single readings can be large or run the other way; note: potency is the fitted concentration of half-maximal effect; the source files actives as falling curves though it sought activators and does not explain the sign; nearly all actives have a fitted effect of over 65% in size
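ClpP 10 microg/mL final, pH 8 Tris/KCl buffer with BSA, glycerol, Tween-20; compound pinned in; FRET-FV substrate; RT 20 min; Ex320/Em430; ΔFRET vs ADEP 5.8 microM, DMSO, no enzyme.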
D3 antag: qHTS of D3 Dopamine Receptor Antagonist: qHTS; D(3) dopamine receptor (Homo sapiens), P35462; hit rate 2.5% among 360,000; AID 652054, 2013; max response, negative = inhibition, %; D3R cells, DiscoveRx beta-arrestin luminescence, antagonist mode; stronger effect = lower value; in the data active = max response below about -50%; inconclusive = no clear call, values can overlap the other calls; note: % is set by controls: 0 for no effect and ±100 for the full control effect
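Cells plated overnight at 1500 cells/well, then exposed to library compounds with dopamine controls for 90 minutes at 37 degrees C. DiscoveRx reagent added for 30–60 minutes at room temperature; luminescence read, quantitative HTS format.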
Starred values were filed as active, the others as inactive; ? = inconclusive; · = not tested or not shown; [ ] = remark or other dose. Unless noted, calls come from the whole dose curve; as a rule, active = well fitted curve in the direction sought with a large enough effect; inconclusive = small, poorly fitted or top-dose-only effect, or another doubt; inactive = no such curve, though single readings can be large; an effect the other way counts as inactive or inconclusive.

SMILES	DRD3 agonist	HEK293 tox	GLP-1R inv ag	GLP-1R agonist	ClpP mod	D3 antag
CCOC(=O)C1CCN(C(=O)c2nn(-c3ccc(OC)c(Cl)c3)c(=O)c3c2c2ccccc2n3C)CC1	4.9	-0.5%	7.9%	·	?	·
O=C(Cc1ccc(OCC2CCCCC2)cc1)NO	·	·	·	·	-0.5%	·
COc1ccc(CN2CCN(c3ccccc3OC)CC2)cc1OC	-31.3	13.3%	-6.0%	10.1%	-1.7%	-77.2*
Cc1c(O)ccc2c3c(c(=O)oc12)CCCC3	0.7	209.0%	19.4%	20.5%	25.1µM*	12.1
COc1cccc(C2C(C(=O)Nc3ccc(Cl)cc3)=C(C)Nc3c(C(=O)Nc4ccccc4)cnn32)c1OC (configuration not stated)	-3.1	3.7%	?	·	28.2µM*	·
CCn1cc([N+](=O)[O-])c(C(=O)Nc2ccn(Cc3ccccc3F)n2)n1	-17.1	0.2%	7.4%	-12.2%	0.3%	-18.4
COc1ccccc1NS(=O)(=O)c1cc(NC(=O)Nc2ccccc2)ccc1N1CCCCC1	7.3	1.4%[1.53 µM]	?	-16.6%	25.1µM*	-18.7
CCn1cc2nc(SCC(=O)Nc3ccccc3F)n(Cc3ccc(C)cc3)c(=O)c2n1	4.0	-9.8%	?	·	-6.0%	·
NC1(C(=O)O)CC1	-47.7	2.7%	21.2%	-1.7%	0.4%	-75.3*
Cn1c(=O)c(C(=O)NNC(=O)c2ccc(Br)cc2)c(O)c2ccccc21	23.0	-23.1%	-20.8%	3.3%	·	-11.9
CCN(C(=O)CSc1nc(-c2ccc(C(C)C)cc2)no1)c1ccccc1	3.5	3.4%	11.2µM*	·	-5.4%	·
CC(CN1CCN(C)CC1)OC(=O)c1ccccc1Cl (configuration not stated)	-1.7	-10.3%	8.6%	0.1%	2.6%	-52.2*
Cc1ccc(-c2cccc(C(=O)NCCc3ccccc3)n2)c2ccccc12	-18.2	8.7%	?	27.7%	?	-22.3
Cc1ccc(NC(=S)NCCSc2ccc(Cl)cc2)c(C)c1	-1.3	?	10µM*	-1.8%	3.4%	-23.9
CCc1nc2ccc(C(=O)NCCc3ccccn3)cn2c1N(C)Cc1ccc(N(C)C)cc1	-7.6	3.9%	9.9%	7.3%	-2.4%	-24.2
CCC(c1nnnn1CC1CCCO1)N(CCCO)Cc1cc2cccc(C)c2[nH]c1=O (configuration not stated)	3.2	-3.4%	0.0%	5.3%	-10.8%	-3.6
CC#CC(=O)N1CCC(n2nccc2NC(=O)CCc2ccccc2)CC1	-10.9	0.8%	15.0%	-2.4%	-0.7%	-18.9
Cc1cc(C)cc(NC(=O)NCc2noc3ccccc23)c1	-1.0	0.4%	-29.7%	·	-3.3%	·
COc1nc(-c2cccs2)cc(-c2ccc(C)cc2)c1C#N	10.4	-14.0%	-8.3%	-13.7%	3.98µM*	-7.8
O=C(O)CCNC(=O)c1cncc(Br)c1	-4.0	18.3%	25.7%	7.6%	-0.2%	2.7
COc1ccc2[nH]cc(CCNC(=O)/C=C/[C@H]3O[C@@H](n4cnc5c(NC(=O)c6ccccc6)ncnc54)[C@H](O)[C@@H]3O)c2c1	6.1	-2.4%	8.4%	-1.4%	-0.9%	19.5
OC[C@@H]1CN(Cc2ccco2)C[C@H](n2cnc3c(N4CCN(c5ccccc5)CC4)ncnc32)O1	5.7	0.2%	6.7%	-3.1%	-0.5%	2.2
CCC(CC)C(=O)Nc1nnc(SCc2cc(=O)c3ccccc3[nH]2)s1	1.9	-3.5%	-11.3%	·	-0.7%	·
Cc1cc(C(=O)N2CCN(Cc3ccc4c(c3)OCO4)CC2)cs1	-30.6	-1.3%	0.0%	-6.5%	-1.7%	-91.7*
O=C(Nc1nc2c(s1)CCCC2)c1cc(-c2ccccc2)nc2ccccc12	-8.0	-17.8%	?	-11.1%	-1.0%	-81.0*
SMILES	DRD3 agonist	HEK293 tox	GLP-1R inv ag	GLP-1R agonist	ClpP mod	D3 antag
CCOC(=O)c1[nH]c(C)c(C(=O)N2CCc3c([nH]c4ccccc34)C2c2ccccn2)c1C (configuration not stated)	1.4	-19.3%	11.2µM*	6.6%	0.9%	-12.8
COc1ccc(C)cc1NC(=O)c1nnn(-c2c(C)cccc2C)c1C	0.4	19.5%	?	·	?	·
Cc1ccc(C)c(S(=O)(=O)c2cn(Cc3ccccc3)c3cc(F)c(F)cc3c2=O)c1	6.2	4.5%	-16.0%	·	-0.3%	·
C=CCOc1c(CNc2ccc(C(=O)O)cc2)cccc1OC	-4.6	0.5%	20.2%	-1.8%	-10.5%	-25.1
COc1ccc2c(c1)c(=O)oc1cc(OCC(=O)N3CCC(C)CC3)ccc12	-2.8	-8.8%	0.0%	-13.2%	17.8µM*	44.3
CC(=O)Nc1ccc(-c2csc(NC(=O)Cc3ccccc3F)n2)cc1	2.6	-6.6%	?	19.7%	·	-4.6
O=[N+]([O-])c1cccc(SSc2cccc([N+](=O)[O-])c2)c1	-28.2	?	?	4.2%	·	-68.9*
C[C@H](CSC(=O)c1ccccc1)C(=O)N1C[C@@H](Sc2ccccc2)C[C@H]1C(=O)O	2.1	·	·	·	·	·
CCSc1nc2ccccc2n1Cc1cccc([N+](=O)[O-])c1	-10.3	3.0%	11.2µM*	20.2%	-0.5%	?
C#CCSc1nc(-c2ccccc2)cc(-c2ccccc2)c1C#N	-1.8	-6.4%	?	·	?	·
Cc1ccc(N=Nc2c(N)[nH]n3c(=O)cc(-c4ccccc4)nc23)cc1	-8.3	2.4%	0.0%	-5.9%	28.2µM*	-28.2
CN(C)c1cccc(CNC(=O)c2ccc3sc([C@@H]4O[C@H](CO)[C@H](O)[C@H](O)[C@H]4O)nc3c2)c1	-15.5	-2.0%	1.2%	-6.7%	0.4%	-101.1*
CCCCOn1c(C)c(C(=O)OCC)c2c3no[n+]([O-])c3ccc21	3.9	-13.3%	4.7%	-0.7%	0.3%	24.4
CN(C)c1ccc(C(CNC(=O)c2ccc(C(C)(C)C)cc2)N2CCCC2)cc1 (configuration not stated)	-16.9	-17.1%	?	·	0.2%	·

Screens (PubChem BioAssay)
